# Source: PubChem (The Scripps Research Institute Molecular Screening Center)
# Only some compounds are listed: those with a hit (about 2.8% of all), similar ones and a draw of the others.
# Fam108B counter = mouse Fam108B serine hydrolase inhibitors, primary screen, counter-screen for RBBP9 inhibitor project, biochemical, fluorescence polarization | inhibition, % at 9.51 µM | 300,000 compounds, 0.33% hits | recombinant Fam108B, FP-Rh probe fluorescence polarization;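 active = inhibition above the screen mean inhibition plus 3 SD, computed separately per campaign, cut at about 18% in these data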;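 note: inhibitors lower polarization as less probe binds the enzyme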
# PAFAH1B3 FP inh = PAFAH1B3 enzyme inhibitors, primary screen, biochemical, fluorescence polarization, human. Platelet-activating factor acetylhydrolase IB subunit alpha1 (Homo sapiens), Q15102. recombinant PAFAH1B3, FP-rhodamine probe. 340,000 compounds, 0.28% hits. inhibition, % at 3.39 µM;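 active = inhibition above the screen-wide average of all tested compounds plus 3 SD, cut at about 25% in these data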
# Target sequence (Q15102 whole entry, looked up): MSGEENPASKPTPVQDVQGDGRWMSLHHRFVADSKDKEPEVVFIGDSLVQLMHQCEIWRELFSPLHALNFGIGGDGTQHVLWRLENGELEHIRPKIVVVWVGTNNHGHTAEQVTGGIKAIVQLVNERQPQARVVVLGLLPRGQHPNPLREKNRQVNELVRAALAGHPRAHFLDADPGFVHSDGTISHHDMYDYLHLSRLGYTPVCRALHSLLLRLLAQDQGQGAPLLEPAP
# PAFAH2 inh = PAFAH2 enzyme inhibitors, primary screen, biochemical, fluorescence polarization, human; Platelet-activating factor acetylhydrolase 2, cytoplasmic (Homo sapiens), Q99487; recombinant PAFAH2, FP-rhodamine activity probe; AID 492956, 2010; inhibition, % at 3.39 µM; 340,000 compounds, 0.99% hits;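 active = inhibition above the mean over all tested compounds plus 3 SD, cut at about 30% in these data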;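 note: inhibitors block probe labeling of enzyme so polarization drops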
# PAFAH1B2 inh = PAFAH1B2 enzyme inhibitors, primary screen, biochemical, fluorescence polarization, human; recombinant PAFAH1B2, FP-rhodamine activity probe; inhibition, % at 3.39 µM; 340,000 compounds, 1.2% hits; AID 492953, 2010;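 active = inhibition above the mean of all tested compounds plus 3 SD, cut at about 24% in these data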
# pPAFAH inh = pPAFAH enzyme inhibitors, primary screen, biochemical, fluorescence polarization, human; Platelet-activating factor acetylhydrolase (Homo sapiens), Q13093; recombinant pPAFAH, FP-rhodamine probe fluorescence polarization; inhibition, % at 3.39 µM; 330,000 compounds, 1.5% hits; AID 463082, 2010;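 active = inhibition above the mean inhibition across the screen plus 3 SD, cut at about 25% in these data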;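 note: inhibitors block binding of the rhodamine activity-based probe so polarization drops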
# PME-1 inh = PME-1 inhibitors via competitive probe labeling, primary screen, biochemical, fluorescence polarization, FP-Rh probe, HTS | Protein phosphatase methylesterase 1 (Homo sapiens), Q9Y570 | recombinant PME-1 | inhibition, % at 5.9 µM | 320,000 compounds, 0.53% hits | AID 2130, 2009;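 active = inhibition above the campaign mean of all compounds plus 3 SD, cut at about 26% in these data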;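 note: competitive labeling of PME-1 active site by serine hydrolase directed probe; inhibitors block probe labeling so polarization falls and inhibition rises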
# Target sequence (Q9Y570 whole entry, looked up): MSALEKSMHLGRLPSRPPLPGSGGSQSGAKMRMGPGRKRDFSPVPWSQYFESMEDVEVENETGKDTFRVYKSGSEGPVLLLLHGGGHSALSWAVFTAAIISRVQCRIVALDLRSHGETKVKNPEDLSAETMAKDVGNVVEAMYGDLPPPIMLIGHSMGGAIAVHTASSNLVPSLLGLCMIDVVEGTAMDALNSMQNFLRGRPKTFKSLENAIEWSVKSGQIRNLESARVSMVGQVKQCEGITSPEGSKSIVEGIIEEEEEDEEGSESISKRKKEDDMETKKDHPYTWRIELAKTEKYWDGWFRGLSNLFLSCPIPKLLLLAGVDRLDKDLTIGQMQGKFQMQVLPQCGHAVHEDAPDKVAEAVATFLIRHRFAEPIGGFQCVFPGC
# A number is an active result; i = inactive; nt = no result given.
SMILES,Fam108B counter,PAFAH1B3 FP inh,PAFAH2 inh,PAFAH1B2 inh,pPAFAH inh,PME-1 inh
Cc1ccccc1C(=O)NCC(=O)OC(C)C(=O)Nc1cccc(S(=O)(=O)N2CCOCC2)c1 (centres undefined),i,i,i,i,i,i
Cc1c(NC(=O)CCSc2ccc(Cl)cc2)c(=O)n(-c2ccccc2)n1C,i,i,i,32,i,i
O=C(O)c1cc(N2N=C(C(F)(F)F)/C(=C/C=C/c3ccco3)C2=O)ccc1Cl,nt,36.7,58.5,31.9,nt,nt
O=C(N/N=C/c1c[nH]c2ccccc12)c1sc2ccccc2c1Cl,i,i,i,i,25.4,32.5
COc1ccc(NS(=O)(=O)c2cccc(C(=O)OCC(=O)c3c(N)n(C)c(=O)n(C)c3=O)c2)cc1,nt,i,i,i,29,nt
CC1CCN(C(=S)Nc2ccc3nc4n(c(=O)c3c2)CCCCC4)CC1,i,i,i,24,i,i
CNC(=O)Cn1nc(-c2ccc(C)cc2)c2ccccc2c1=O,i,i,i,i,i,i
N#CC1=C(N)S[C@H](C(=O)C23CC4CC(CC(C4)C2)C3)[C@H]1c1ccncc1,i,i,i,28,i,i
O=S1(=O)CCOC[C@H](CC2CCCCC2)N1Cc1cccc(F)c1,i,i,i,24,i,i
COc1ccc(S(=O)(=O)Nc2c(NC3CCCCC3)c3ccccc3oc2=O)cc1,i,i,i,i,i,i
O=C(CNc1cccc([N+](=O)[O-])c1)N1CCN(S(=O)(=O)c2ccc(Cl)cc2)CC1,nt,i,i,24,nt,nt
COc1ccc(OC)c(Nc2nc(-c3sc(NC(=O)C(C)(C)C)nc3C)cs2)c1,i,i,i,i,30,i
O=C(O)c1cccc(S(=O)(=O)N(Cc2ccccc2)c2cccc(C(F)(F)F)c2)c1,i,i,i,i,28.1,i
CCOc1ccc2c(ccc(/C=C/c3cc(C)c4cccnc4c3O)[n+]2C)c1,nt,i,i,i,nt,nt
Nc1nc(NCc2cccs2)nn1-c1ccccc1,i,i,i,i,i,i
O=c1c(Cc2ccc(Cl)cc2Cl)c(O)ccn1Cc1ccc(Cl)cc1,i,i,i,28,i,i
Cc1ccc(C(=O)N(C)Cc2ccc(N3CCOCC3)cc2)cc1S(=O)(=O)NCc1ccccc1,nt,i,i,i,i,i
Cc1cc(O)c(NC(=S)NC(=O)c2ccc(-c3ccc(Cl)cc3)o2)cc1C,i,i,i,i,i,38.6
O=C1CC(c2ccco2)CC(O)=C1C=Nc1cc(Cl)ccc1O (centres undefined),i,i,i,i,33.9,i
O=C(NCCc1ccc(Cl)cc1Cl)c1ccc2nc[nH]c2c1,i,i,i,29,i,i
O=C(COC(=O)c1sc2cc(F)ccc2c1Cl)Nc1ncc(Cl)cc1Cl,i,i,i,i,31.3,i
Cc1ccc(S(=O)(=O)N2CCOCC2)cc1C(=O)NC(C)CCc1ccccc1 (centres undefined),nt,i,i,i,i,nt
O=C(CNc1cccc(S(=O)(=O)N2CCCCCC2)c1)Nc1cccc([N+](=O)[O-])c1,nt,i,i,i,i,i
CC(=O)Oc1ccc(N(C(C)=O)S(=O)(=O)c2ccc3ccccc3c2)cc1,i,i,i,i,i,i
Cc1cc(=O)oc(C)c1C(=O)OCC(=O)c1ccc(Cl)cc1,i,i,i,i,i,i
SMILES,Fam108B counter,PAFAH1B3 FP inh,PAFAH2 inh,PAFAH1B2 inh,pPAFAH inh,PME-1 inh
COc1ccccc1CCC(=O)Nc1cc(S(=O)(=O)N2CCOCC2)ccc1N1CCCC1,i,i,i,i,i,i
N#Cc1c(Cl)cccc1Oc1ccc(S(=O)(=O)Nc2ccccc2)cc1,i,nt,nt,nt,25.5,i
Cc1cccc(NC(=O)C2CCN(S(=O)(=O)c3ccc(Cl)cc3)CC2)n1,i,i,i,29,i,i
COc1ccc(C2=NN(c3nc(-c4ccccc4)c(CC(=O)O)s3)C(c3ccco3)C2)cc1 (centres undefined),i,i,i,i,30,i
CC(=O)Nc1ccc(C(=O)OCc2ccc(F)cc2)cc1,i,i,i,i,i,i
Cc1ccc(CN2[C@@H](CC3CCCCC3)COCCS2(=O)=O)cc1,i,i,i,31,i,i
Clc1ccc(-c2csc3ncnc(NCCN4CCOCC4)c23)cc1,i,i,i,i,i,i
CCC(C)NC(=O)C(=O)NCC1CCCN1CC (centres undefined),i,i,i,i,i,i
Cc1oc2c(cc(NS(=O)(=O)c3ccc(F)cc3)c3ccccc32)c1C(=O)O,i,i,i,i,i,i
CC(=O)Nc1ccc(S(=O)(=O)Nc2ccc(Cc3ccncc3)cc2)cc1,i,i,i,i,29,i
COc1ccccc1CNC(=O)N1CCN(S(=O)(=O)c2ccc(Cl)cc2)CC1,i,i,i,30,i,i
O=C(NCCc1ccccc1)c1nc(CS(=O)(=O)c2ccc(Cl)cc2)no1,i,i,i,i,i,i
N#CC1=C(N)Oc2c(ccc3cccnc23)C1c1cccnc1 (centres undefined),i,i,i,i,i,i
Nc1nc(-c2ccccc2)c(N=Nc2cccc3ccccc23)s1,i,i,i,i,30.7,i
O=S1(=O)CCOC[C@H](CC2CCCCC2)N1Cc1ccc(Cl)cc1,i,i,i,29,i,i
CC(=O)Nc1ccc(C(=O)N2CCN(S(=O)(=O)c3ccc4c(c3)OCCCO4)CC2)cc1,nt,i,i,i,i,i
CN(C)c1ccc(CNc2ncnc3sccc23)cc1,i,i,i,i,i,i
CC(C)Nc1ccc(C(CC(N)=O)NC(=O)Cc2ccc(Cl)cc2)cc1[N+](=O)[O-] (centres undefined),i,i,i,i,i,i
Cc1cc(O)c(C(=O)/C=C/c2ccc(C(C)C)cc2)c(=O)o1,nt,i,i,28,nt,nt
O=[N+]([O-])c1cccc(S(=O)(=O)Nc2ccc3cn[nH]c3c2)c1,nt,i,i,i,i,nt
COC(=O)c1c(C)[nH]c(C)c1C(=O)c1ccccc1Cc1ccccc1,i,i,i,i,i,i
COc1ccc(NC(=O)Nc2cc(C(=O)O)ccc2N2CC3CC(C2)c2cccc(=O)n2C3)c(OC)c1 (centres undefined),i,i,i,i,i,i
CC(C)C(NS(=O)(=O)c1cccc(C(F)(F)F)c1)C(=O)N1CCc2ccccc2C1 (centres undefined),i,i,i,26,i,i
COc1ccc(S(=O)(=O)N2CCC(C(=O)NC(c3nc4ccccc4[nH]3)C(C)C)CC2)cc1 (centres undefined),nt,i,i,i,i,i
Cc1ccc(NCC(=O)N=Nc2c(O)[nH]c3ccc([N+](=O)[O-])cc23)cc1,i,nt,nt,nt,25,i
O=c1cc(-c2ccc(O)c(O)c2)oc2cc(O)cc(O)c12,i,39.4,i,34.0,i,i
